The values below come from PubChem BioAssay (EPA / NIEHS).

Calls of active or inactive are those of the source. How the source made its calls: active means hit-call score of the fitted dose curve at least 0.9, where 1 is the maximum; inactive means score below 0.9.

Details in all cases: mRNA level, 48 h; actives raise or lower the signal
Read-out in experiment [1]: Fatty Acid-Binding Protein 1 (FABP1), FABP1 (gene 2168)
In words: LTEA_HepaRG_FABP1: Life Technologies and Expression Analysis (LTEA) Assay for Fatty Acid-Binding Protein 1 (FABP1) using HepaRG (AID 2283494). The essentials: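 qRT-PCR readout of FABP1 transcript (normalized to three housekeeping genes) after 48 h chemical exposure of HepaRG cells; eight concentrations, half-log steps, max 100 uM, 0.5% DMSO vehicle; gain or loss fitted relative to DMSO baseline.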

Read-out in experiment [2]: Cytochrome P450 4A22 (Homo sapiens) (UniProt Q5TCH4)
In words: LTEA_HepaRG_CYP4A22: Life Technologies and Expression Analysis (LTEA) Assay for Cytochrome P450 4A22 (CYP4A22) using HepaRG (AID 2283495). The gist of the method:
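Gene expression measured by qRT-PCR against three housekeeping genes (ACTB, GAPDH, POLR2A), with gain or loss fitted relative to 0.5% DMSO vehicle. HepaRG cultures received 48 h chemical treatment, top concentration 100 uM, half-log steps, duplicate wells.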

Read-out in experiment [3]: Cytochrome P450 7A1 (Homo sapiens) (UniProt P22680)
The experiment can be described thus: LTEA_HepaRG_CYP7A1: Life Technologies and Expression Analysis (LTEA) Assay for Cytochrome P450 7A1 (CYP7A1) using HepaRG (AID 2283496). The gist of the method: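 Using 0.5% DMSO as vehicle and baseline, chemicals were tested in duplicate over an 8-point range from 100 uM on HepaRG cells for 48 h; qRT-PCR signals were normalised to ACTB, GAPDH and POLR2A.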

Read-out in experiment [4]: Glutathione S-Transferase (GSTA2), GSTA2 (gene 2939)
In words: LTEA_HepaRG_GSTA2: Life Technologies and Expression Analysis (LTEA) Assay for Glutathione S-Transferase (GSTA2) using HepaRG (AID 2283497). The gist of the method: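 qRT-PCR readout of GSTA2 transcript, normalized to three housekeeping genes, fitted bidirectionally against 0.5% DMSO baseline. Differentiated HepaRG cells received compound for 48 h at 8 concentrations (top 100 uM, half-log steps).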

Read-out in experiment [5]: Glutamate-cysteine ligase catalytic (GCLC), GCLC (gene 2729)
The experiment can be described thus: LTEA_HepaRG_GCLC: Life Technologies and Expression Analysis (LTEA) Assay for Glutamate-cysteine ligase catalytic (GCLC) using HepaRG (AID 2283498). The gist of the method:
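HepaRG, 48 h exposure, 8-pt half-log series from 100 uM, 0.5% DMSO vehicle; TaqMan qRT-PCR for GCLC mRNA, housekeeping-normalized; bidirectional curve fit vs DMSO baseline.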

Read-out in experiment [6]: growth arrest and DNA damage 45 (GADD45G), GADD45G (gene 10912)
The experiment can be described thus: LTEA_HepaRG_GADD45G: Life Technologies and Expression Analysis (LTEA) Assay for growth arrest and DNA damage 45 (GADD45G) using HepaRG (AID 2283499). The essentials:
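GADD45G transcript level by qRT-PCR (housekeeping-normalized: ACTB, GAPDH, POLR2A) after 48 h chemical treatment of a single HepaRG lot in serum-free induction medium; eight-point half-log series up to 100 uM in 0.5% DMSO, duplicates, up- or down-regulation scored.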

Read-out in experiment [7]: Glutamate-cysteine ligase regulatory (GCLM), GCLM (gene 2730)
In words: LTEA_HepaRG_GCLM: Life Technologies and Expression Analysis (LTEA) Assay for Glutamate-cysteine ligase regulatory (GCLM) using HepaRG (AID 2283500). The gist of the method:
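In this multiplexed HepaRG gene-expression assay, GCLM mRNA change after 48 h treatment (8 concentrations, max 100 uM) was scored against DMSO by bidirectional curve fitting.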

Read-out in experiment [8]: Glutathione S-transferase M3 (GSTM3), GSTM3 (gene 2947)
In words: LTEA_HepaRG_GSTM3: Life Technologies and Expression Analysis (LTEA) Assay for Glutathione S-transferase M3 (GSTM3) using HepaRG (AID 2283501). The essentials: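 GSTM3 transcript levels came from Fluidigm TaqMan qRT-PCR normalized to three housekeeping genes, fitted in both directions against DMSO. HepaRG cultures received chemicals for 48 h in serum-free induction medium (0.5% DMSO), 8 half-log concentrations up to 100 uM, duplicate.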

Read-out in experiment [9]: Heat shock 70 kDa protein 1 (HSPA1A), gene 3303
In words: LTEA_HepaRG_HSPA1A: Life Technologies and Expression Analysis (LTEA) Assay for Heat shock 70 kDa protein 1 (HSPA1A) using HepaRG (AID 2283502). The essentials:
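An oxidative-stress marker readout: HepaRG cells treated 48 h in duplicate with an eight-point series (highest 100 uM) had HSPA1A mRNA quantified by TaqMan qRT-PCR. Activity was fitted in both directions using 0.5% DMSO as baseline.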

For orientation: AC50 means the midpoint of the concentration-response curve, whichever way the signal moves. For `Fc1ccccc1[C@@H](F)COC1CCC(Nc2ncnc3[nH]ncc23)CC1` (stereo partly specified), the AC50 in experiment [1] was 64 µM (active); in [2], 23 µM (active); in [3], 77.1 µM (active); in [4] it was 37.5 µM (active); in [5], 50 µM (active); in experiment [6], 30 µM (active). Also, the figures for the AC50 in experiment [8] and in experiment [9] were 65.2 µM (active) and 50 µM (active), respectively. In addition, in experiment [7], the compound was classed as inactive.
For `CCC(C)(C)C(=O)O[C@H]1C[C@@H](C)C=C2C=C[C@H](C)[C@H](CC[C@@H]3C[C@@H](O)CC(=O)O3)[C@H]21`, the AC50 in [1] is 5.7 µM (active). In addition, the compound was classed as inactive in [4], in [5], in experiment [6], in [7], in experiment [8] and in experiment [9].
Take `CCCC(=O)OCC`: the compound was called inactive in experiment [1], in experiment [2], in [3], in experiment [4], in experiment [5] and in experiment [6]. In addition, the result in experiment [7], in experiment [8] and in experiment [9] was inactive.
With `C[C@](N)(Cc1ccc(O)c(O)c1)C(=O)O`, the call in experiment [1], in experiment [2], in [3], in [4], in experiment [5] and in experiment [6] was inactive. In addition, the outcome in experiment [7], in experiment [8] and in experiment [9] was inactive.
In the case of `O=C1OC(=O)C2C3C=CC(C3)C12` (stereo unspecified), the compound was called inactive in experiment [1], in experiment [2], in experiment [3], in experiment [4], in [5] and in [6]. In addition, the outcome in [7], in [8] and in experiment [9] was inactive.
Consider `CCOCCOCCOCCO`, for which the call in experiment [1], in [2], in [3], in [4], in experiment [5] and in [6] was inactive. The outcome in experiment [7], in experiment [8] and in experiment [9] was inactive.
With `O=C(CCCCCCCCc1cccnc1)N1CCC(C=C(c2ccccc2)c2ccccc2)CC1`, the half-maximal activity concentration (AC50) is 26.9 µM (active) in experiment [1]; 22.7 µM (active) in [2]; 27.1 µM (active) in experiment [3]; 28.7 µM (active) in [4]; 12.5 µM (active) in experiment [5]; 22.8 µM (active) in experiment [6]. The AC50 was 12.8 µM (active) in experiment [7] and 81 µM (active) in experiment [9]. Moreover, the result in experiment [8] was inactive.
On to `CC(C)CCCCCCOC(=O)c1ccc(C(=O)OCCCCCCC(C)C)c(C(=O)OCCCCCCC(C)C)c1`, for which the outcome in experiment [1], in experiment [2], in experiment [3], in experiment [4], in experiment [5] and in experiment [6] was inactive. The result in [7], in [8] and in experiment [9] was inactive.
For the compound `O=C(O)c1cc(N=Nc2ccc(S(=O)(=O)Nc3ccccn3)cc2)ccc1O`, the compound was classed as inactive in [1], in experiment [2], in experiment [3], in [4], in experiment [5] and in experiment [6]. In addition, the result in experiment [7] and in experiment [9] was inactive.
As to `NC(=O)NO`, the compound was classed as inactive in experiment [1], in experiment [4], in experiment [5], in experiment [6], in experiment [7] and in [8]. For the same compound, the result in [9] was inactive.
Regarding `CC(C)CC(C)(O)C#CC(C)(O)CC(C)C` (stereo unspecified), the compound was classed as inactive in [1], in [4], in experiment [5], in experiment [6], in experiment [7] and in [8]. The call in experiment [9] was inactive.
For `CCCN(C1CCN(C(=O)C2CCNCC2)CC1)[C@@H]1CCc2ccc(OC)cc2C1`, the AC50 in experiment [1] was 83.5 µM (active); in experiment [2], 88.2 µM (active); in [3] it was 77.3 µM (active); in experiment [4], 81 µM (active); in [5], 50 µM (active); in experiment [8] it was 50 µM (active). Also, the half-maximal activity concentration (AC50) in experiment [9] was 79.6 µM (active). Besides, the result in experiment [6] and in [7] was inactive.
With `CC(C)=CCC/C(C)=C/CO`, the compound was classed as inactive in [1], in experiment [4], in experiment [5], in experiment [7] and in [8].
Take `COc1ccc(-n2nc(C(F)F)cc2-c2ccc(S(C)=O)cc2)cc1` (stereo unspecified): the compound was classed as inactive in experiment [1], in experiment [3], in experiment [4], in [5], in [6] and in experiment [7]. The result in [8] was inactive. In addition, the AC50 in [2] is 15.6 µM (active); in experiment [9] it was 43.5 µM (active).
Consider `Nc1cccc(N)c1`, for which the compound was classed as inactive in [1], in experiment [2], in [3], in experiment [4], in [5] and in [6]. The outcome in experiment [7], in [8] and in experiment [9] was inactive.
`CCCCC(CC)COC(=O)CCCCCCCCC(=O)OCC(CC)CCCC` (stereo unspecified): the result in experiment [1], in experiment [2], in [3], in experiment [4], in [5] and in experiment [6] was inactive. Also, the call in [7], in experiment [8] and in experiment [9] was inactive.
With `CCCCCCc1ccc(O)cc1O`, the compound was classed as inactive in [1], in [2], in experiment [3], in experiment [4], in experiment [5] and in experiment [6]. The result in experiment [7], in [8] and in experiment [9] was inactive.
Take `CC(C)(O)c1coc(S(=O)(=O)NC(=O)Nc2c3c(cc4c2CCC4)CCC3)c1`: the compound was classed as inactive in [1], in experiment [2], in [4], in experiment [5], in [6] and in experiment [7]. Further, the compound was called inactive in experiment [8] and in experiment [9]. In addition, in experiment [3], the AC50 was 18.3 µM (active).
Take `CC[C@H](C)C(=O)O[C@H]1C[C@@H](C)C=C2C=C[C@H](C)[C@H](CC[C@@H]3C[C@@H](O)CC(=O)O3)[C@H]21`: in experiment [1], the AC50 was 13.2 µM (active). The outcome in experiment [2], in [3], in experiment [4], in experiment [5], in experiment [6] and in experiment [7] was inactive. Further, the call in [8] and in experiment [9] was inactive.
Turning to `CCOC(=O)COc1ccc2c(c1)CC(NCC(O)c1cccc(Cl)c1)CC2` (stereo unspecified), the AC50 in experiment [1] was 45.8 µM (active). Further, the compound was called inactive in experiment [2], in experiment [3], in experiment [4], in experiment [5], in experiment [6] and in experiment [7]. In addition, the result in experiment [8] and in experiment [9] was inactive.
With `On1ccccc1=S`, the compound was classed as inactive in experiment [1], in experiment [4], in [5], in experiment [6], in experiment [7] and in experiment [8]. Further, the outcome in [9] was inactive.
As to `O=C(O)c1cccc(N(Cc2cccnc2)c2ccc(OC(F)F)c(OC(F)F)c2)c1`, the AC50 was 87 µM (active) in experiment [1] and 4.48 µM (active) in experiment [3]. In addition, the result in experiment [2], in [4], in experiment [5], in [6], in [7] and in experiment [8] was inactive. Besides, the compound was classed as inactive in experiment [9].
On to `Cc1ccc(O)cc1`, for which the call in experiment [1], in experiment [4], in experiment [5], in [6], in experiment [7] and in experiment [8] was inactive. For the same compound, in experiment [9], the call was inactive.
As to `CC(C)=CCCC(C)=CC=O`, the call in [1], in [2], in [3], in experiment [4], in experiment [5] and in [6] was inactive. Moreover, the compound was called inactive in [7], in experiment [8] and in experiment [9].
`CC(C)=CCC/C(C)=C\CO`: the compound was called inactive in experiment [1], in [4], in [5], in experiment [7], in experiment [8] and in experiment [9].
Regarding `CN(C)c1ccc(N=NS(=O)(=O)O)cc1`, the AC50 in [1] was 50 µM (active); in experiment [2], 9.92 µM (active); in experiment [3] it was 2.51 µM (active); in experiment [7] it was 50 µM (active). Also, the call in experiment [4], in experiment [5], in experiment [6], in [8] and in experiment [9] was inactive.
